From PubChem
Most compounds without a hit are left out; they make up all but 4.2% or so of the library.
YjeE inh: displaces an ADP probe from E. coli YjeE (TsaE); Potency, µM; 71,000 tested, 0.05% active; AID 605; purified YjeE enzyme, qHTS inhibition assay; P0AF67
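Purified YjeE (10 uM) with BODIPY Texas Red-labeled ADP probe (2 uM); compounds pin-transferred, 15 min at room temperature. Binding inhibition read as decreased fluorescence polarization; ADP titration as control.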
Pol III holo inh: inhibitors of bacterial DNA polymerase III holoenzyme | reconstituted DNA polymerase III holoenzyme replication, biochemical | Potency, µM (top dose mostly 57.1 µM), inactives show top-dose activity change, negative = inhibition | AID 603 | 71,000 tested, 0.25% active; note: potency is the fitted concentration of half-maximal effect; % is set by controls: 0 for no effect and ±100 for the full control effect
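Reconstituted *E. coli* holoenzyme (0.35 nM Pol III, 1 nM beta, 154 nM SSB, 2 nM primase) was preincubated with compound for 15 min at RT. Synthesis on 1.4 nM ssM13Gori ran 35 min, then was stopped with PicoGreen/EDTA and read as dsDNA fluorescence.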
15-hLO inh: blocks human 15-lipoxygenase activity; purified 15hLO-1, xylenol orange hydroperoxide absorbance; Potency, µM (doses to about 57.1 µM), inactives show at the top dose activity change, negative = inhibition, hits mostly inhibitors; 74,000 tested, 1.4% active; AID 887; note: potency is the fitted concentration of half-maximal effect; % is set by controls: 0 for no effect and ±100 for the full control effect; nearly all actives have a fitted effect of over 55% in size
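Quantitative HTS in 25 mM Hepes pH 7.5 containing 0.01% Triton X-100: human 15hLO-1 at 40 nM, arachidonic acid at 50 uM, 6 min turnover. Product quantified via ferrous oxidation/xylenol orange, 573:405 nm absorbance ratio.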
ERK AVP block: vasopressin-driven ERK pathway inhibition; HEK293-V1b, vasopressin-stimulated pERK AlphaScreen; Potency, µM (highest dose often 57.5 µM), for the others: top-dose activity, negative = inhibition, most hits filed as inhibitors; 72,000 tested, 0.99% active; AID 995; note: potency is the fitted concentration of half-maximal effect; % is set by controls: 0 for no effect and ±100 for the full control effect; nearly all actives have a fitted effect of over 55% in size
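Phosphorylated ERK1/2 detected via AlphaScreen bead proximity in lysates of V1b-expressing HEK293 cells given 25 nM vasopressin for 5 min after 30 min compound exposure (37 °C). AC50 from Hill equation; basal DMSO 0%, vasopressin 100%.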
Hsp90 Hop PPI: changes Hsp90-Hop TPR2A binding signal, up or down; AlphaScreen TPR2A-His6 binding biotin-Hsp90 C-terminal peptide; Potency, µM (highest dose often 57 µM), for the others: at the top dose activity change, negative = inhibition; 71,000 tested, 0.44% active; AID 595; active = well fitted curve in either direction with a large enough effect; inconclusive = small, poorly fitted or top-dose-only effect, or another doubt; note: potency is the fitted concentration of half-maximal effect; % is set by controls: 0 for no effect and ±100 for the full control effect
Tau filament bind: binds recombinant human tau filaments; recombinant tau filaments, thioflavin S fluorescence, 15 h; filaments grown with octadecylsulfate alongside compound; Potency, µM (highest dose often 57.1 µM), for the others: at the top dose activity change, negative = inhibition; 71,000 tested, 2% active; AID 596;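 note: potency is the fitted concentration of half-maximal effect; % is set by controls: 0 for no effect and ±100 for the full control effect; actives lower thioflavin S fluorescence by blocking filaments or displacing dye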
Target sequence (P10636 whole entry, looked up): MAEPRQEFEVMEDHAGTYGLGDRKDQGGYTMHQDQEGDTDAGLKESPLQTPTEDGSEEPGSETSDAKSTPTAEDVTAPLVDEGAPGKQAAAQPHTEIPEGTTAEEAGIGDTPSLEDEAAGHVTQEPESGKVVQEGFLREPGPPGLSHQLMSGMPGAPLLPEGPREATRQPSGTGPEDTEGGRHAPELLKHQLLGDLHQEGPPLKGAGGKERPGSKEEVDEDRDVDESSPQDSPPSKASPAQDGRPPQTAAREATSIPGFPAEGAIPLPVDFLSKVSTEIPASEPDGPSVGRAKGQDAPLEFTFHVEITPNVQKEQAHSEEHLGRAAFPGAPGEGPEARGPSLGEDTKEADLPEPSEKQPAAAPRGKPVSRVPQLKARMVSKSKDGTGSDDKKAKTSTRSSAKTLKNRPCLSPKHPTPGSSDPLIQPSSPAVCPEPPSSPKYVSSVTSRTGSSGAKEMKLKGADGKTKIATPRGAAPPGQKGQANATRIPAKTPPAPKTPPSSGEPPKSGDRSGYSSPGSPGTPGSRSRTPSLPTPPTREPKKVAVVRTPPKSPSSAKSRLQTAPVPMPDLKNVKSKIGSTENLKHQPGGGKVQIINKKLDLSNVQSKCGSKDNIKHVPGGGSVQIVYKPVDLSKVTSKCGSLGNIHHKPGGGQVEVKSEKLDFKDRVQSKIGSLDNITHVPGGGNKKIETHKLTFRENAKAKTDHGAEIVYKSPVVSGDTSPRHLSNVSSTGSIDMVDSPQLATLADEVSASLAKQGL
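His-tagged recombinant human tau (exons 2, 3, 10; 1 uM final) fibrillized with 30 uM sodium octadecylsulfate, 15 h at 37 C, in pH 7.4 HEPES buffer with 10 uM thioflavine S and 5 mM DTT. Reduced ThS fluorescence (450/510 nm) marks activity.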
An asterisk follows results filed as active; [ ] = remark or other dose. Unless noted, calls come from the whole dose curve; as a rule, active = well fitted curve in the direction sought with a large enough effect; inconclusive = small, poorly fitted or top-dose-only effect, or another doubt; inactive = no such curve, though single readings can be large; an effect the other way counts as inactive or inconclusive.

How did COc1ccc2oc(-c3ccc(O)cc3)cc(=O)c2c1 do in these assays?
YjeE inh: inactive; Pol III holo inh: -8%; 15-hLO inh: -14%[25.6 µM]; ERK AVP block: 40µM*; Hsp90 Hop PPI: -10%; Tau filament bind: inconclusive

Results for Nc1c(S(=O)(=O)c2cccc(Cl)c2)c2nc3ccccc3nc2n1/N=C/c1ccc(O)c(O)c1 ?
YjeE inh: inactive; Pol III holo inh: -10%; 15-hLO inh: 16µM*; ERK AVP block: -20%; Hsp90 Hop PPI: inconclusive; Tau filament bind: inconclusive

What do the screens show for `Cc1ccc(-n2nc(C)c3c2OC(N)=C(C#N)C3c2ccoc2)cc1` (stereo not drawn)?
YjeE inh: inactive; Pol III holo inh: -1%; 15-hLO inh: -17%; ERK AVP block: -10%; Hsp90 Hop PPI: -15%; Tau filament bind: 32µM*

Results for COc1ccc(-c2noc(N3CCC(C(=O)N4CCN(c5ccccn5)CC4)CC3)n2)cc1 ?
YjeE inh: inactive; Pol III holo inh: -5%; 15-hLO inh: -6%; ERK AVP block: 12%; Hsp90 Hop PPI: -3%; Tau filament bind: 11%

How did O=C1c2ccccc2C(Nc2ccc(-c3nc4ccccc4[nH]3)cc2)N1Cc1ccco1 (stereo not drawn) do in these assays?
YjeE inh: inactive; Pol III holo inh: -6%; 15-hLO inh: -14%; ERK AVP block: inconclusive; Hsp90 Hop PPI: -14%; Tau filament bind: 222%

Results for CCOC(=O)CCc1nc2ccccc2[nH]1 ?
YjeE inh: inactive; Pol III holo inh: -6%; 15-hLO inh: -10%; ERK AVP block: 0%; Hsp90 Hop PPI: 1%; Tau filament bind: 4%

What do the screens show for `C=CCn1c2ccccc2c2nnc(SCCCn3c(=O)[nH]c4ccccc43)nc21`?
YjeE inh: inactive; Pol III holo inh: -15%; 15-hLO inh: 16µM*; ERK AVP block: 13µM*; Hsp90 Hop PPI: -21%; Tau filament bind: 3.2µM*

Results for Cc1ccc(S(=O)(=O)/C=C\C#N)cc1 ?
YjeE inh: inactive; Pol III holo inh: -13%; 15-hLO inh: -3%[25.6 µM]; ERK AVP block: 20µM*; Hsp90 Hop PPI: -3%; Tau filament bind: 35%

Results for O=Nc1ccc(Nc2ccccc2)cc1 ?
YjeE inh: inactive; Pol III holo inh: 1%; 15-hLO inh: -21%; ERK AVP block: -18%; Hsp90 Hop PPI: -11%; Tau filament bind: 32µM*

Results for CC(=O)C1=C(O)C(=O)N(CO)C1c1ccccc1F (stereo not drawn) ?
YjeE inh: inactive; Pol III holo inh: -2%; 15-hLO inh: -3%; ERK AVP block: -2%; Hsp90 Hop PPI: inconclusive; Tau filament bind: -3%

How did CCCC(=O)Nc1cc(OC)c(OC)cc1C(=O)O do in these assays?
YjeE inh: inactive; Pol III holo inh: -2%; 15-hLO inh: 4%; ERK AVP block: -4%; Hsp90 Hop PPI: 2%; Tau filament bind: 6%

How did Oc1ccc2c(c1)OC(c1ccc(O)c(O)c1)C(O)C2 (stereo not drawn) do in these assays?
15-hLO inh: 13µM*; ERK AVP block: inconclusive

What do the screens show for `N#CCSCC(=O)Nc1ccc(F)cc1`?
YjeE inh: inactive; Pol III holo inh: -2%; 15-hLO inh: 1%; ERK AVP block: -28%; Hsp90 Hop PPI: -6%; Tau filament bind: 2%

What do the screens show for `CCOCCCNC(=O)c1cc2c(=O)n3cccc(C)c3nc2n1C`?
YjeE inh: inactive; Pol III holo inh: -4%; 15-hLO inh: -4%; Hsp90 Hop PPI: 0%; Tau filament bind: 35%

What do the screens show for `CN(C)c1nc(-c2ccoc2)nc2ccccc12`?
YjeE inh: inactive; Pol III holo inh: -3%; 15-hLO inh: inconclusive; ERK AVP block: -10%; Hsp90 Hop PPI: -11%; Tau filament bind: 16µM*
